In all, about 52,000 compounds went through this assay and about 4,300 (8.3%) were called active. Cut-off read from the data, not from the text of the source: active = survival mostly below about 52% (no sharp cut-off); inactive = mostly above about 56%. Many of the other results were omitted from the sample, so actives are more common in it than they were.
These compounds were tested on DeltatarO mutant (assay: S. aureus survival, RN4220 and DeltatarO strains – OD600, teichoic acid synthesis inhibitors, primary screen (AID 463173)). Conditions: S. aureus RN4220 wild type/DeltatarO growth, OD600, 18 h, active compounds read low, screened at 18.75 µg/mL (by protocol).

SMILES	survival
CC(C)c1noc(-c2ccccc2OCC(=O)Nc2ccc([N+](=O)[O-])cc2)n1	61% (inactive)
CCS(=O)(=O)N1CCN(S(=O)(=O)c2ccc(Cl)cc2)CC1	88% (inactive)
Cc1cc2nc(-c3ccc(NC(=O)c4ccc(OCC(C)C)cc4)cc3)oc2cc1C	78% (inactive)
CCc1ccc(C(=O)CC2(O)C(=O)N(CCc3ccccc3)c3ccc(Cl)cc32)cc1 (stereo not drawn)	19% (active)
CC(C)CN(CCCNC(=O)c1cc(-c2ccc(Br)s2)nc2ccccc12)CC(C)C	91% (inactive)
CCOc1ccc(-c2cc(C(=O)NCc3ccc(OC)cc3)c3c(-c4ccc(F)cc4)[nH]nc3n2)cc1	77% (inactive)
CC(=O)Nc1ccc(Nc2ncnc3c2c(-c2ccccc2)cn3-c2ccc(C)c(Cl)c2)cc1	68% (inactive)
COc1cccc(CNC(=O)c2cc3c(=O)oc4ccc(C)cc4c3s2)c1	73% (inactive)
Cc1ccc(Cn2c(CO)cnc2SCC(=O)NCc2ccccc2Cl)cc1	73% (inactive)
CCc1cc2c(cc3c(=O)n(CCCC(=O)NCc4cccc(Cl)c4)ncn32)s1	67% (inactive)
Cc1cc(F)ccc1NC(=O)CCS(=O)(=O)c1cccc2nsnc12	59% (inactive)
Cc1ccccc1C(=O)Nc1ccc(OCc2cc(=O)n3ccccc3n2)cc1	54% (inactive)
COc1ccc(OC)c(-c2noc(N3CCN(c4cccc(C(F)(F)F)c4)CC3)n2)c1	124% (inactive)
CNc1ccc(-c2nc(-c3ccccn3)no2)cc1[N+](=O)[O-]	52% (inactive)
Cc1ccc(C)c(NC(=O)CCc2c(C)nn(-c3ccc(N4CCCC4)nn3)c2C)c1	67% (inactive)
CC1CCN(S(=O)(=O)c2ccc3c(c2)oc(=O)n3CC(=O)O)CC1	0% (active)
CC(=O)N1c2ccccc2C(=O)C1N1CCN(c2cccc(C)c2C)CC1 (stereo not drawn)	80% (inactive)
COC(=O)c1ccccc1NC(=O)Cn1cnc2sc(C)c(S(=O)(=O)N3CCC(C)CC3)c2c1=O	59% (inactive)
CC(C)CCNC(=O)c1ccc2c(c1)NC(=O)C(CS(=O)(=O)Cc1ccc(F)cc1)N2 (stereo not drawn)	80% (inactive)
Cc1ccc(NC(=O)N2CCc3cc(S(=O)(=O)N4CCC(C)CC4)ccc32)cc1	96% (inactive)
Cc1cc(=O)n2c([nH]c3ccccc32)c1C(=O)O	61% (inactive)
COc1ccc(-c2nc(S(=O)(=O)c3ccc(Cl)cc3)c(N3CCCCCC3)o2)cc1	76% (inactive)
CCOC(=O)c1cc(-c2ccccc2)n(-c2cccc(C(=O)Nc3cccc(SC)c3)c2)c1C	32% (active)
Cc1nc(-c2ccccc2)sc1-c1ccc(SCC(=O)Nc2ccccc2)nn1	24% (inactive)

SMILES	survival
CCc1cccc(NC(=O)CSc2nnc(-c3cc4occc4n3C)n2-c2ccccc2C)c1	89% (inactive)
COc1ccc2cc(-c3nc(Cl)c4c5c(sc4n3)CC(C)CC5)c(=O)oc2c1 (stereo not drawn)	77% (active)
COCCCNC(=O)c1oc2c(c1C)-c1nn(Cc3ccccc3Cl)cc1CC2	66% (inactive)
COc1cc(NC(=O)c2ncn(-c3ccccc3)n2)cc(OC)c1	63% (inactive)
CCN(c1cccc(C)c1)S(=O)(=O)c1nnc(NC(=O)C2CCCCC2)s1	71% (inactive)
O=C(COc1ccccc1)Nc1nnc2n1CCS2	86% (inactive)
O=S(=O)(NCC(c1cccs1)S(=O)(=O)c1ccccc1)c1ccc(F)cc1 (stereo not drawn)	46% (active)
COc1ccc(-n2c(C)nc3c(cnn3-c3ccc(C)c(C)c3)c2=O)cc1Cl	118% (inactive)
COCCCNC(=O)CSc1c2c(nc3ccc(Cl)cc13)CCCC2	68% (inactive)
O=S(=O)(c1ccc(C2CCCCC2)cc1)N1CCN(c2cc(Cl)ccc2Cl)CC1	72% (inactive)
Cc1ccc(CNC(=O)CSCc2nc(-c3ccc(Cl)cc3)oc2C)cc1	66% (inactive)
COc1ccc(OC)c(C2C(C(N)=O)=C(C)Nc3nc(-c4cccc(Cl)c4)nn32)c1 (stereo not drawn)	113% (inactive)
O=C1C2CCCC1C(c1ccc3c(c1)OCO3)NC2c1ccc2c(c1)OCO2 (stereo not drawn)	58% (inactive)
Cc1cc(=O)n2c(C(=O)Nc3ccc(C)c(Cl)c3)c(C(=O)Nc3ccccc3)sc2n1	56% (active)
COCCCNC(=O)c1cc(-c2cccnc2)nc2ccc(S(=O)(=O)N3CCC(C)CC3)cc12	113% (inactive)
CC1Cc2ccccc2N1C(=O)CSc1nnc(-c2ccccc2)o1 (stereo not drawn)	69% (inactive)
CN(C)S(=O)(=O)c1ccc(S(=O)(=O)N2CCN(C=O)CC2)cc1	105% (inactive)
CCOc1ccccc1NC(=O)c1ccc2c(Cl)c3c(nc2c1)CCC3	82% (inactive)
CCOc1ccc(OCC)c(NC(=O)CN(C)S(=O)(=O)c2ccc3[nH]c(=O)oc3c2)c1	85% (inactive)
O=C(c1cc2c(Cl)nc3ccccc3c2s1)N1CCCCC1	46% (active)
COc1ccc(OC)c(NC(=O)CSc2nc3ccccc3nc2N2CCCCC2)c1	5% (active)
N#Cc1c[nH]n2c(NC3CCCC3)c(-c3cccc(Br)c3)nc12	45% (inactive)
Cc1ccc2nc(COc3cccc(NC(=O)c4ccccc4Cl)c3)cc(=O)n2c1	75% (inactive)
CCC(=O)N(CCC(c1ccccc1)c1ccc2c(c1)OCO2)Cc1ccc(OC(C)C)cc1 (stereo not drawn)	0% (active)

SMILES	survival
COC(=O)c1ccc(C(=O)OC)c(NC(=O)c2c(-c3ccccc3)c(-c3ccccc3)nn(C)c2=O)c1	60% (inactive)
O=C(Nc1ccc(O)c(-c2nc3ccccc3o2)c1)c1cccs1	75% (inactive)
COc1ccc(NC(=O)CSc2nnc(-c3ccncc3)n2-c2ccccc2)cc1	77% (inactive)
O=C(COC(=O)CCCC1=NS(=O)(=O)c2ccccc2N1)Nc1ccc(Br)cc1	72% (inactive)
CC(C)(C)c1ccc(C(=O)NC2CCSC2=O)cc1 (stereo not drawn)	92% (inactive)
COC(=O)c1c(C)sc(-c2c(-c3cccc(OC)c3)[nH]c3c2c(=O)[nH]c(=O)n3C)c1O	43% (active)
COc1ccc(NC(=O)Cn2c(=O)n(-c3cccc(C)c3)c(=O)c3c2c2cc(C)ccc2n3C)cc1OC	79% (inactive)
CC1CCC(N2CC(=O)N(C3CCCC3)C(c3ccc(Cl)cc3)C2=O)CC1 (stereo not drawn)	79% (inactive)
Cc1ccc2ccc(C(Nc3ccccn3)c3ccccc3)c(O)c2n1 (stereo not drawn)	39% (active)
Cc1cc(C(=O)NCC(=O)O)c(C)o1	76% (inactive)
COCCCn1c(=O)c2sccc2n2c(CCCC(=O)NCc3ccc(F)cc3)nnc12	92% (inactive)
CCc1ccc(C(=O)c2cnc3ccc(F)cc3c2S(=O)(=O)c2ccccc2)cc1	123% (inactive)
COc1ccc(C2CC(=O)c3cnc4c(-c5ccccc5)c(C)nn4c3C2)c(OC)c1 (stereo not drawn)	82% (inactive)
COc1cccc(CNC(=O)c2ccc3c(c2)N(C)C(=O)C2CCCCN32)c1 (stereo not drawn)	72% (inactive)
COc1ccc(N2CCN(C(=O)c3cccc4ccccc34)CC2)cc1	66% (inactive)
Cc1cc(Br)cc2c1N(Cc1ccccc1OC(C)C)C(=O)C2=O	22% (active)
COC(=O)c1sc2cccc(F)c2c1S(=O)(=O)Nc1cc(OC)cc(OC)c1	8% (active)
COc1ccc(NC(=O)CC2Nc3ccccc3NC2=O)cc1 (stereo not drawn)	61% (active)
COc1cccc(NC(=O)C(=O)NCC(c2cccnc2)N2CCN(c3ccccc3)CC2)c1 (stereo not drawn)	97% (inactive)
COCCN(C(=O)c1ccco1)c1nnc(-c2ccc(F)cc2)s1	58% (inactive)
COc1cccc(N=Nc2c(O)[nH]c(=O)[nH]c2=O)c1	101% (inactive)
CC(C)CSc1nnc(-c2ccccc2)c(-c2ccccc2)n1	-8% (active)
CCOC(=O)c1c(NC(=O)/C=C/c2ccccc2)sc2c1CCCC2	75% (inactive)
O=C(CCC1N=C2c3ccccc3N=C(SCc3cccc(Cl)c3)N2C1=O)N1CCN(c2ccccc2)CC1 (stereo not drawn)	47% (active)

SMILES	survival
Cn1cc(S(=O)(=O)N2CCCCC2)cc1C(=O)N1CCN(c2ccc(F)cc2)CC1	55% (inactive)
O=C(Nc1ccc(N2CCC(N3CCCCC3)CC2)c(C(=O)O)c1)c1ccccc1	96% (inactive)
COc1ccc(CCNS(=O)(=O)c2ccc(N3CCCCS3(=O)=O)cc2)cc1OC	69% (inactive)
CCc1ccc2ncc3c(-c4ccc(C)cc4)nn(CC(=O)NCc4ccccc4)c3c2c1	57% (inactive)
CCOc1ccc(CC(=O)NCC(c2cccs2)S(=O)(=O)c2ccc(F)c(C)c2)cc1 (stereo not drawn)	67% (inactive)
Cc1ccc2cccc(NC(=O)c3ccc(-c4ccc(Br)cc4)o3)c2n1	59% (active)
O=C(NCC(c1ccccc1)c1ccccc1)c1nn(-c2ccccc2F)nc1CO	104% (inactive)
CCc1ccc(NC(=O)CN(c2ccc(C)cc2)S(=O)(=O)c2c(C)nn(C)c2C)cc1	56% (inactive)
COc1ccccc1-c1cc(C(F)(F)F)nc(S(=O)(=O)CCCC(=O)Nc2ccccc2F)n1	70% (inactive)
Cc1ccc(-c2nc(Cn3c(=O)cc(-c4ccccc4)c4c(C)nn(C)c43)c(C)o2)cc1	108% (inactive)
COc1ccccc1CNC(=O)C1CCN(S(=O)(=O)c2c(C)noc2/C=C/c2cccs2)CC1	59% (inactive)
CC(C)CCNC(=O)[C@@H](c1ccccc1)N1Cc2ccccc2C1=O	12% (active)
CN(C)c1ccc(NC(=O)CC(NCc2cccnc2)C(=O)O)cc1 (stereo not drawn)	76% (inactive)
Cc1cc(C)c(NC(=O)Cn2nnc(S(=O)(=O)c3ccc(C)c(C)c3)c2N)c(C)c1	96% (inactive)
COc1cccc(-c2cc(C(=O)Nc3ccc(F)cc3)[nH]n2)c1	73% (inactive)
COc1ccccc1NC(=O)Cn1c(=O)n(CCc2ccccc2)c(=O)c2sc3ccccc3c21	74% (inactive)
COc1ccc(NC(=O)COc2ccc(S(=O)(=O)NC3CCCCC3)cc2)c(OC)c1	66% (inactive)
COc1ccccc1N1CCN(C(=O)CCS(=O)(=O)c2cc(Br)cc3c2N(C(C)=O)CC3)CC1	53% (inactive)
Cc1ccc(CNC(=O)c2c[nH]n3c(=O)c(Cc4ccc(Cl)cc4)c(C)nc23)cc1	-12% (active)
Cc1ccc(NC(=O)c2ccc3nc(Cc4ccccc4)oc3c2)cc1F	25% (active)
COc1ccccc1CNC(=O)CSc1nc(=O)[nH]c2c1CCC2	78% (inactive)

From PubChem BioAssay AID463173 (ICCB-Longwood Screening Facility, Harvard Medical School, 2010)
